In PubChem BioAssay one finds z-score data, which are given here for 10 compounds.

Unmarked numbers belong to inactive results.

The assay is described as follows: yeast growth modulation, basal conditions, primary screen, YJM789 clinical isolate, OD600, 24 h (AID 1089).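 Note: growth of clinical yeast isolate S. cerevisiae YJM 789 seeded 1000 cells per well; test concentration not given here.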 Particulars: S. cerevisiae YJM789 growth, higher = more signal, called active from +8 up or from −8 down.
Turning to `CCOC(=O)C1=NO[C@]2(C=C(Br)C3(OCCCO3)[C@H]3O[C@H]32)C1`, the z-score is -0.658.

Turning to `Cc1cc2c(nc1C)CCCCN2CC(C)ON=C1[C@H]2CCn3c(=O)n(-c4ccccc4)c(=O)n3[C@H]2[C@H](O)[C@@H]2O[C@H]12` (stereo not given in full), the z-score is 0.678.

`COc1ccc(O[C@H]2C=C[C@@H](c3ccccc3)O[C@@H]2COC(=O)CCC(C)=NO[C@@H]2O[C@H](COC(C)=O)[C@@H](OC(C)=O)[C@H](OC(C)=O)[C@H]2OC(C)=O)cc1`: the z-score was 1.2.

Consider `Cc1cc2c(c(=O)o1)[C@@H](O)[C@H]1O[C@H]1C2=O`, for which the z-score is 0.112.

Take `CCOC(=O)CCN1C(=O)[C@H]2[C@H]3[C@H](O)[C@H](O)CC(=NNC(=O)OCc4ccccc4)[C@@H]3CC[C@H]2C1=O`: the z-score is -0.662.

With `O=C1[C@H]2[C@H]3[C@H](O)[C@H](O)CC(=NOC[C@@H](O)COCc4ccco4)[C@@H]3CC[C@H]2C(=O)N1C[C@@H]1CCCO1`, the z-score was 0.715.

For `CC(C)CON=C1C[C@@H](O)[C@@H](O)[C@@H]2[C@@H]3C(=O)N(C[C@@H]4CCCO4)C(=O)[C@@H]3CC[C@@H]12`, the z-score is -1.49.

With `CON=Cc1ccc(C(=O)N2[C@H](c3ccc(C)cc3)[C@@H](C)CC[C@H]2C(=O)OC)cc1`, the z-score was -0.0099.

Turning to `C[C@@H](c1ccccc1)N1C(=O)[C@H]2[C@H]3[C@H](O)[C@H](O)CC(=O)[C@H]3CC[C@H]2C1=O`, the z-score was -0.394.

Turning to `CC(C)CON=C1C[C@@H](O)[C@@H](O)[C@@H]2[C@@H]3C(=O)N(Cc4ccc5c(c4)OCO5)C(=O)[C@@H]3CC[C@H]12`, the z-score was 0.306.
